Marburg entry inh: inhibitors of Marburg virus binding or cell entry | Marburg virus pseudotyped entry inhibition, cell reporter | Potency, µM (highest dose often 37.8 µM), for inactives: at the top dose activity change, negative = inhibition, hits mostly inhibitors | actives 1.8% (n = 300,000); calls by dose curve; tested in HEK293 cells; note: potency is the fitted concentration of half-maximal effect
Lassa entry inh: blocks Lassa virus binding to or entry into cells; AID 540256; actives 1.2% (n = 300,000); Lassa virus pseudotype entry inhibition, cell reporter; Potency, µM (top dose mostly 37.9 µM), without a hit: top-dose activity change, negative = inhibition, hits mostly inhibitors; calls by dose curve; tested in HEK293 cells; note: potency is the fitted concentration of half-maximal effect; nearly all actives have a fitted effect of over 50% in size
FMDV antiviral: antivirals against foot and mouth disease virus. AID 1159524. actives 1.2% (n = 410,000). FMDV antiviral cell-based qHTS. Potency, µM (top dose mostly 57.9 µM), for inactives: top-dose activity change, negative = inhibition, most hits filed as inhibitors; calls by dose curve; tested in HEK293T cells; note: read-out not given here; potency is the fitted concentration of half-maximal effect; nearly all actives have a fitted effect of over 45% in size
HCMV antiviral: inhibitors of human cytomegalovirus | HFF cells, HCMV-luciferase reporter, 72 h; hits give low values | actives 4.5% (n = 410,000) | activity change, negative = inhibition, % at 57.5 µM; in the data active = activity change below about -60%; inconclusive = no clear call, values can overlap the other calls; inactive = above about -39%
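Screen run at 2 compound doses on HFFs infected with reporter HCMV, MOI 1 PFU/cell. Luciferase activity from cell lysates at 72 h post infection gave inhibition relative to buffer-only and Salinomycin wells.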
Active calls of the source: *; [ ] = remark or other dose. Sampled rows, rich in hits. Any-hit rate of the full collection: about 6.2%. % is set by controls: 0 for no effect and ±100 for the full control effect.

What do the screens show for `COc1ccc(-c2[nH]c3ccccc3c2SCCNC(=O)c2ccc(S(=O)(=O)N(C)C)cc2)cc1`?
Marburg entry inh: inconclusive; Lassa entry inh: inconclusive; FMDV antiviral: -2%; HCMV antiviral: inconclusive

What do the screens show for `CSCC[C@H](NC(=O)c1ccc(Cl)c([N+](=O)[O-])c1)c1nc2ccccc2[nH]1`?
Marburg entry inh: 10µM*; Lassa entry inh: -29%; FMDV antiviral: inconclusive; HCMV antiviral: 23

What do the screens show for `Cc1c(Cl)cccc1NC(c1ccc(F)cc1)c1nnc(-c2ccccc2)o1` (stereo unspecified)?
Lassa entry inh: 21%[46.1 µM]; FMDV antiviral: -12%; HCMV antiviral: 20

How did COc1ccc(S(=O)(=O)Nc2ccc3c(c2)N(C(C)=O)CCC3)cc1 do in these assays?
Marburg entry inh: -27%; Lassa entry inh: inconclusive; FMDV antiviral: inconclusive; HCMV antiviral: -62*

How did CC(C)(C)n1nnnc1C(c1cccnc1)N(Cc1ccccc1)Cc1cccs1 (stereo unspecified) do in these assays?
Marburg entry inh: inconclusive; Lassa entry inh: inconclusive; FMDV antiviral: -22%; HCMV antiviral: -85*

Results for CCc1nnc(NC(=O)C2CCN(c3ncnc4sc(C)c(C)c34)CC2)s1 ?
FMDV antiviral: inconclusive; HCMV antiviral: 94

How did CN(CC(=O)Nc1ccc(Cl)cc1)C(=O)c1ccc(N2CCCC2=O)cc1 do in these assays?
FMDV antiviral: 15%; HCMV antiviral: -15

How did COc1ccc(N2C(N)=NC(N)=NC2(C)C)cc1 do in these assays?
Marburg entry inh: inconclusive; Lassa entry inh: inconclusive; FMDV antiviral: -19%; HCMV antiviral: inconclusive

What do the screens show for `CCOC(=O)c1[nH]c2ccc(F)cc2c1NC(=O)CN1CCN(C/C=C/c2ccccc2)CC1`?
Marburg entry inh: inconclusive; Lassa entry inh: inconclusive; FMDV antiviral: 32µM*; HCMV antiviral: -22

What do the screens show for `COc1cc(/C=C(\C#N)c2nc3ccccc3[nH]2)ccc1OCc1ccc(F)cc1`?
Marburg entry inh: inconclusive; Lassa entry inh: -6%[46.1 µM]; FMDV antiviral: -1%; HCMV antiviral: -78*

How did CC(C)N(Cc1nc(-c2ccc(Cl)cc2)no1)C(=O)c1cccs1 do in these assays?
Marburg entry inh: inconclusive; Lassa entry inh: 0%; FMDV antiviral: -28%; HCMV antiviral: -60*

Results for CC(Sc1nnc(-c2ccccc2)c(-c2ccccc2)n1)C(=O)N1CCc2ccccc21 (stereo unspecified) ?
Marburg entry inh: 11µM*; Lassa entry inh: inconclusive; FMDV antiviral: inconclusive; HCMV antiviral: -31

Results for COc1ccc(C(=O)C(CN2CCCC2)c2ccccc2)cc1 (stereo unspecified) ?
Marburg entry inh: inconclusive; Lassa entry inh: inconclusive; FMDV antiviral: 16µM*; HCMV antiviral: -95*

What do the screens show for `COc1ccc(-n2c(C)c([N+](=O)[O-])c3ccc(O)c(CN(C)C)c32)cc1`?
Marburg entry inh: inconclusive; Lassa entry inh: -24%; FMDV antiviral: -28%; HCMV antiviral: -92*

Results for Clc1cccc(Nc2nc(-c3ccncc3)nc3ccccc23)c1 ?
Marburg entry inh: inconclusive; Lassa entry inh: inconclusive; FMDV antiviral: -20%; HCMV antiviral: 3

Results for O=S(=O)(Nc1cccc(-c2ccc(N3CCCC3)nn2)c1)c1ccc(F)c(C(F)(F)F)c1 ?
Lassa entry inh: 16%[46.1 µM]; FMDV antiviral: 28%; HCMV antiviral: -1

Results for O=C(Nc1ccc(Cl)c(C(F)(F)F)c1)c1ccncc1 ?
Marburg entry inh: inconclusive; Lassa entry inh: inconclusive; FMDV antiviral: -12%; HCMV antiviral: -5

Results for CCOC(=O)C1CCCN(S(=O)(=O)c2ccc(C)cc2)C1 (stereo unspecified) ?
Marburg entry inh: inconclusive; Lassa entry inh: -6%; FMDV antiviral: 0%; HCMV antiviral: 30

Results for O=C(c1ccccc1)c1ccc(C(=O)N2CCN(c3ccc(O)cc3)CC2)cc1 ?
FMDV antiviral: -2%; HCMV antiviral: -78*

Results for Cc1ccc(SCCNC(=O)c2ccc(C)c(S(=O)(=O)Nc3cccc(C)c3)c2)cc1 ?
Marburg entry inh: inconclusive; Lassa entry inh: inconclusive; HCMV antiviral: -70*

Results for CC1(C(=O)Nc2ccc(F)c(Cl)c2)Cc2c(-c3ccccc3)ccnc2O1 (stereo unspecified) ?
FMDV antiviral: -22%; HCMV antiviral: -22

Results for O=C(CSc1nnc(-c2cc3ccccc3cc2O)n1Cc1ccco1)c1ccc(F)cc1 ?
Marburg entry inh: inconclusive; Lassa entry inh: 23µM*; FMDV antiviral: -14%; HCMV antiviral: inconclusive

How did COC1C(O)C(CO)OC1n1cnc2c(=O)[nH]c(N)nc21 (stereo unspecified) do in these assays?
FMDV antiviral: 4%

Results for Cn1c(=O)c2c(ncn2Cc2cccc(Cl)c2)n(C)c1=O ?
Marburg entry inh: inconclusive; Lassa entry inh: -8%; HCMV antiviral: -75*

Results for Cc1cc(C)c(C#N)c(SCc2nnc(-c3ccccc3[N+](=O)[O-])o2)n1 ?
Marburg entry inh: inconclusive; Lassa entry inh: inconclusive; FMDV antiviral: 15%; HCMV antiviral: -95*

How did O=C(O)c1cc(O)ccc1O do in these assays?
FMDV antiviral: -22%; HCMV antiviral: 66

How did Cc1cccc(C)c1NC(=O)c1ccc([N+](=O)[O-])s1 do in these assays?
Marburg entry inh: -8%; Lassa entry inh: 5%; FMDV antiviral: -19%; HCMV antiviral: inconclusive

How did COc1ccc(-n2ncc3c(N4CCN(Cc5ccccc5)CC4)ncnc32)cc1 do in these assays?
Marburg entry inh: inconclusive; Lassa entry inh: inconclusive; FMDV antiviral: 35µM*; HCMV antiviral: -95*

How did CC(=O)c1cc2ccc(O)cc2oc1=O do in these assays?
FMDV antiviral: -16%; HCMV antiviral: -33

Results for COc1ccc(-c2ccc3oc(-c4ccc(OC)cc4)c(C#CCO)c3c2)cc1 ?
FMDV antiviral: 8.9µM*; HCMV antiviral: -92*

Results for CC(=O)c1ccc(NC(=O)CCc2c(C)nc3cc(-c4ccc(Cl)cc4)nn3c2C)cc1 ?
Marburg entry inh: -3%[46.1 µM]; Lassa entry inh: 7%[46.1 µM]; FMDV antiviral: inconclusive; HCMV antiviral: -35

How did CCOC(=O)c1ccc(NC(=O)Nc2ccon2)cc1 do in these assays?
FMDV antiviral: 13%; HCMV antiviral: active

What do the screens show for `COc1ccc(Cn2c(=O)c3oc4ccccc4c3n(Cc3ccc(Cl)cc3)c2=O)cc1`?
Lassa entry inh: 14%[46.1 µM]; FMDV antiviral: -4%; HCMV antiviral: 17

Results for O=C(N/N=C/c1ccccn1)c1ccc(Cl)cc1 ?
Marburg entry inh: inconclusive; Lassa entry inh: inconclusive; FMDV antiviral: inconclusive; HCMV antiviral: -97*

How did CCOC(=O)n1c(=O)oc2ccccc21 do in these assays?
Marburg entry inh: 9%; Lassa entry inh: -14%; FMDV antiviral: -15%; HCMV antiviral: -96*

Screens (PubChem BioAssay)
